# PostGolgi yeast: growth inhibition of a yeast mutant, post-Golgi transport screen | hit rate 0.9% among 98,000 | inhibition, % at 10 µM | post-Golgi transport phenotypic cell assay | AID 739;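 note: yeast cells grown in 1536-well plates; yeast grown about 18 h at 30C before absorbance read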
# CYP2C19 activ: activators of human cytochrome P450 2C19 | P33261 | recombinant CYP2C19, luciferin-H EGE luminescence; active compounds read high; 0 = fully inhibited enzyme, 1 = untreated enzyme | activation factor at 5 µM | 96,000 tested, under 10 active | AID 1025;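 active = activation factor of at least 2 at 5 µM in the primary screen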;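 note: 0 = wells with 2.5 mM tranylcypromine and 1 = vehicle-only wells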
# Target sequence (P33261 whole entry, looked up): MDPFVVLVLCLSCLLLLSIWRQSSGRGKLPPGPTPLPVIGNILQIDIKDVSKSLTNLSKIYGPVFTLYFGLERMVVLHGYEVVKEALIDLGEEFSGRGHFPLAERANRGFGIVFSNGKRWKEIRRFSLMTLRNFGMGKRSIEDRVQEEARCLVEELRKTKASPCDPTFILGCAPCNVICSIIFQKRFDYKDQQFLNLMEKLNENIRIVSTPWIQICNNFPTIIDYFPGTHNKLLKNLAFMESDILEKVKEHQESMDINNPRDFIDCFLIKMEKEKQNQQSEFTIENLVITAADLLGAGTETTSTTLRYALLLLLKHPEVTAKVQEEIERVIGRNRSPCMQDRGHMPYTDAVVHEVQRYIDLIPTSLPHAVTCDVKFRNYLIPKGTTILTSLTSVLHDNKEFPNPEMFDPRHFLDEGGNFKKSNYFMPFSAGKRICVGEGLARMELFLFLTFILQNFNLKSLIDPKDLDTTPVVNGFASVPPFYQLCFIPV
# CYP2C9 inh: inhibitors of human CYP2C9 | P11712 | CYP2C9 Supersomes, luciferin-H conversion, luminescence | inhibition, % at 5 µM | hit rate 20% among 96,000;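 active = blocking of liver enzyme CYP2C9 beyond about 50% at 5 µM, limit read from the data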
# CYP2C9 act: CYP2C9 (human) activation; activation factor at 5 µM; recombinant CYP2C9, luciferin-H conversion, luminescence; active compounds read high; factor 1 = untreated enzyme, 0 = blocked; hit rate 1.4% among 96,000;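 active = activation factor of 2 or more for CYP2C9 at a 5 µM dose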;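 note: 0 = sulfaphenazole-blocked wells and 1 = vehicle-only wells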
# CYP2C19 inhib: inhibitors of human CYP2C19; inhibition, % at 5 µM; P33261; CYP2C19 Supersomes, luciferin-H EGE luminescence, 30 min; hit rate 21% among 96,000;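 active = CYP2C19 inhibition above a set limit at 5 µM in the primary screen, cut at about 50% in these data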;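 note: plate controls were negative control wells for no effect and 2.5 mM tranylcypromine positive control for full effect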
# PostGolgi ctrl: yeast control strain growth, post-Golgi counter-screen. efflux-deficient yeast background strain, growth absorbance A615, 16 h. inhibition, % at 10 µM. hit rate 5% among 98,000
# An asterisk follows results filed as active; x = not tested or not shown. Rows were chosen to be rich in hits. Some 32% of all compounds tested hit in one or more screens of this group. Cut-off read from the data, not from the text of the source, unless noted: active = inhibition above about 30%; inactive = the rest.
SMILES,PostGolgi yeast,CYP2C19 activ,CYP2C9 inh,CYP2C9 act,CYP2C19 inhib,PostGolgi ctrl
CCOc1ccc(-n2c(=S)sc3c(=O)[nH]c(SCC(=O)NC(C)CC)nc32)cc1 (stereo not given),20,0.9,78*,0.2,11,-2
O=C(COc1ccccc1F)Nc1ccc(S(=O)(=O)NCc2ccco2)cc1,-19,0.8,53*,0.5,17,13
Cc1ccc(NC(=O)c2ccc3c(c2)N(CC(=O)N2CCCCC2)C(=O)C(C)(C)O3)cc1,1,0.4,99*,0,58*,18
Clc1ccc(-n2c(SCc3nc4ccccc4[nH]3)nnc2-c2ccncc2)cc1,5,0,84*,0.2,99*,0
O=C(CC1(C(F)(F)F)OCCO1)Nc1ccc2c(c1)OCO2,1,0.1,8,0.9,94*,1
CCOC(=O)c1c(-c2ccc(OC)cc2)csc1NC(=O)CNCc1ccco1,1,0.5,70*,0.3,53*,85*
COc1ccc2c(c1)c1nc(SCC(C)C)n(CCO)c(=O)c1n2C,-5,0.8,33,0.7,17,5
C=C(C)CSc1nc(N)cc(=O)[nH]1,1,1,-1,1,4,-10
CCOc1ccc(-n2c(N)c(C(=O)NCc3cccnc3)sc2=S)cc1,-7,0.9,21,0.8,10,32*
CCOC(=O)c1ccccc1NC(=O)Cn1cnc2c1c(=O)n(C)c(=O)n2C,0,0.8,28,0.7,19,-1
Cc1c(C)n(C(=O)CSc2nccn2C)c2ccccc12,8,0.2,-16,1.2,79*,13
CCOC(=O)c1c(NC(=O)CN2CCN(c3ccc(Cl)cc3)CC2)sc(C)c1C,-10,1,28,0.7,-5,-1
Cn1nc(C(=O)NC2CCCCC2)c2ccccc2c1=O,8,0.8,13,0.9,17,4
CCOC(=O)c1sc(NC(=O)COC(=O)Cn2cnc3ccccc32)c(C(=O)OCC)c1C,4,x,x,x,x,-3
Cc1ccc2[nH]c(=O)c(-c3nc4cc(C)ccn4c3NCc3ccco3)cc2c1,-5,0.8,42,0.6,18,12
COC(=O)[C@H](CCSC)NC(=O)Nc1ccc(C)cc1C,4,0.5,24,0.8,52*,5
CN1CCN(c2ccc([N+](=O)[O-])cc2/C=N/NC(=O)c2ccc(F)cc2)CC1,-4,0.4,58*,0.4,64*,-1
Cc1cc(C)cc(N(CC(=O)NCc2ccc3c(c2)OCO3)C(=O)CCC(=O)Nc2ccccn2)c1,4,0.4,49,0.5,58*,1
O=c1c2ccccc2nnn1CSc1nnc(-c2ccco2)o1,-2,0.6,39,0.6,35,-2
COc1cc(SC)ccc1C(=O)N1CCCCCC1,3,x,x,x,x,8
Cc1ccccc1-c1c(C)oc2cc(O)ccc2c1=O,24,0.8,-116,2.2*,22,6
CCNC1=C(Cl)C(=O)c2ccccc2C1=O,10,0.5,20,0.8,49,15
COc1ccc(OC)c(C2Nc3nc4ccccc4n3C(C)=C2C(=O)Nc2ccc(C)cc2C)c1 (stereo not given),0,0.9,10,0.9,10,-4
COC(=O)c1c(NC(=O)CC2NCCNC2=O)sc2c1CCCC2 (stereo not given),5,0.8,12,0.9,16,-4
COc1ccc(C(C)=O)cc1CSc1nc2cc(Cl)ccc2o1,-6,0.8,20,0.8,20,47*
SMILES,PostGolgi yeast,CYP2C19 activ,CYP2C9 inh,CYP2C9 act,CYP2C19 inhib,PostGolgi ctrl
CCOC(=O)C1CCN(C(=O)C2CC(=O)N(c3ccc(C)cc3)C2)CC1 (stereo not given),-1,0.9,12,0.9,9,25
CCOC(=O)c1c(N2C(=O)Nc3cc(Cl)c(Cl)cc3N2O)sc2c1CCCCC2,-6,0.8,70*,0.3,17,7
CCOc1ccc(NC(=O)CNc2ccc(C)cc2Cl)cc1,-4,0.2,33,0.7,78*,1
CCCCn1c2nc3ccccc3nc2c2c(=O)n(C(C)CC)cnc21 (stereo not given),37*,0.6,18,0.8,37,23
COc1cccc(C(=O)c2c[nH]c(C(=O)NCc3cccs3)c2)c1,1,0.9,19,0.8,7,0
CC12CC(NC(=O)N1c1cccc(C(=O)NCc3ccc4c(c3)OCO4)c1)c1cc(Cl)ccc1O2 (stereo not given),-2,0.4,79*,0.2,59*,-3
COC(=O)C1=C(N)OC2=C(C(=O)CC(C)(C)C2)C1c1ccoc1 (stereo not given),0,0.5,55*,0.5,47,0
Cc1cc(C)c(NC(=O)NC(=O)c2ccc(F)cc2)c(C)n1,3,0.9,-39,1.4,6,-1
O=C(NC1CCCC1)C1CCN(S(=O)(=O)c2cccc3cccnc23)CC1,-3,0.8,-213,3.1*,22,6
O=C(CSc1cccc2cccnc12)OCC(=O)c1ccccc1,-2,0.7,-157,2.6*,28,-4
COc1ccc2c(c1OC)C(=O)N1c3ccccc3C(=O)N(c3ccccc3)C21 (stereo not given),3,0.8,59*,0.4,16,7
CCCN(Cc1cc2cc(C)ccc2[nH]c1=O)C(=O)c1cccc(OC)c1,-2,0.4,58*,0.4,64*,10
Cc1cc2ncn(/N=C/c3cc(Br)ccc3O)c2cc1C,11,0.7,61*,0.4,31,35*
O=C(Nc1ncn[nH]1)c1ccc(Cl)c(S(=O)(=O)N2CCCCCC2)c1,-5,1,2,1,1,3
O=C(O)CSc1cccc2cccc(C(=O)O)c12,-6,1,3,1,4,5
COc1cc(NC(=O)Cn2ncc3c2-c2ccccc2OC3)cc(OC)c1OC,2,0.5,40,0.6,55*,4
O=C(CN1C(=O)C2(OCCCO2)c2ccccc21)NCCc1ccccc1,-5,0.1,17,0.8,86*,3
COc1ccc(N=CC2=C(O)c3ccccc3C2=O)c(OC)c1,7,0.2,13,0.9,78*,5
Cc1cccc(C)c1NC(=O)CN1C(=O)S/C(=C\c2cccn2-c2cccc(C(=O)O)c2)C1=O,-6,1,86*,0.1,3,19
O=C(Nc1ccc(Cl)c(Cl)c1)OCc1cnc(Cl)s1,-4,0.9,13,0.9,14,2
CC(C)OCCCNC(=O)c1sc(=S)n(C)c1N,0,0.4,67*,0.3,57*,13
CN1CCc2c(sc3c2c(=O)n(-c2ccccc2)c2n[nH]c(=S)n32)C1,2,0.9,18,0.8,9,4

# Assay outcomes (PubChem)
